Source: PubChem
AmpC no deterg = blocks E. coli AmpC beta-lactamase in detergent-free assay | Potency, µM (series often up to 57.1 µM), hits mostly inhibitors | P00811 | 330,000 compounds, 0.52% hits | AmpC nitrocefin hydrolysis, absorbance 480 nm, 0.0001% Triton | AID 485341; note: nearly all actives have a fitted effect of over 20% in size
Target sequence (P00811 whole entry, looked up): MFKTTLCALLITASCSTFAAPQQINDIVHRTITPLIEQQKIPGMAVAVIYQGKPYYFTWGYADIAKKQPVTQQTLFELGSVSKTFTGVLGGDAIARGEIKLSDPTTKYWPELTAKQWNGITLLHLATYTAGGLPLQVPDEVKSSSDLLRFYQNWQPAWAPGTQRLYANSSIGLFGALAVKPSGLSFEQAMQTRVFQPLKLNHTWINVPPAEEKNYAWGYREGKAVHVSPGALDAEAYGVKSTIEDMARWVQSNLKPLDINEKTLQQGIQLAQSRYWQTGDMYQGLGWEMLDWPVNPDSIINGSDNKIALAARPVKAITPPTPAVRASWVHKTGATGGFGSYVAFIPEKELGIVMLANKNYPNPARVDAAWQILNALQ
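AmpC (5.3 nM in the dispensed reagent) in 20 mM phosphate pH 7.0 with 0.01% (detergent screen) or 0.0001% Triton X-100 was preincubated with compounds for 15 min at room temperature. Nitrocefin was then added from an 800 uM solution, and hydrolysis was followed at 480 nm.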
RE007 growth inh = less growth of the S. pombe RE007 Vpr strain | S. pombe RE007 Vpr strain, BacTiter-Glo ATP luminescence, 24 h | Potency, µM (highest dose often 92.2 µM), hits mostly inhibitors | 360,000 compounds, 0.21% hits; active = well fitted falling curve with a large enough effect; inconclusive = small, poorly fitted or top-dose-only effect; inactive = no such curve, though single readings can be large or run the other way; note: nearly all actives have a fitted effect of over 50% in size
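Fission yeast RE007 carrying one integrated HIV-1 vpr copy, seeded at OD 0.01 in PMG+AL medium with 23 nL pinned compound. Grown 24 h at 30 degrees; viability read by BacTiter-Glo luminescence after 5 min.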
AmpC inh detg = inhibitors of E. coli AmpC beta-lactamase with detergent; P00811; AmpC hydrolysis of nitrocefin, absorbance 480 nm, 0.01% Triton; Potency, µM (highest dose often 114 µM), usual class: inhibitors; 370,000 compounds, 0.041% hits; note: nearly all actives have a fitted effect of over 25% in size
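20 mM phosphate pH 7.0 + 0.01% (detergent screen) or 0.0001% Triton X-100; 5.3 nM AmpC reagent; cpd preinc 15 min RT; nitrocefin (800 uM stock) to start; A480 q20 s × 4 min; Activity was normalised to no-enzyme and no-compound control wells.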
Sm TGR block = S. mansoni TGR enzyme inhibition | Q962Y6 | purified TGR, DTNB reduction, TNB absorbance 405 nm | Potency, µM (titrated, usually from 114 µM), hits mostly inhibitors | 360,000 compounds, 3% hits; note: nearly all actives have a fitted effect of over 60% in size
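TGR 20 nM + NADPH 100 uM (dispensed conc.), cpd preinc 15 min RT; start with NADPH (500 uM addition) then DTNB (15 mM addition). Kinetic TNB absorbance, 405 nm filter. Four-parameter Hill fit across titration.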
AMA1 RON2 block = inhibitors of Plasmodium falciparum AMA1-RON2 interaction | AID 720542 | Potency, µM (highest dose often 58.2 µM), most hits filed as inhibitors | 360,000 compounds, 0.2% hits | AlphaScreen AMA1-biotinylated RON2 peptide binding; note: nearly all actives have a fitted effect of over 45% in size
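AMA1 (3D7) with his tag at 25 nM final met compounds first, then biotinylated RON2 peptide at 25 nM; detection used donor plus acceptor beads, 10 µg/mL apiece, read by AlphaScreen after 30 min at room temperature.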
Hits are given with their value; – = inactive; ? = inconclusive; · = not tested or not shown; ! = not active in a repeat; [ ] = dose if it differs, or a comment. Rows were chosen to be rich in hits. Some 3.2% of all compounds tested hit in one or more screens of this group. Unless noted, calls come from the whole dose curve; as a rule, active = well fitted curve in the direction sought with a large enough effect; inconclusive = small, poorly fitted or top-dose-only effect, or another doubt; inactive = no such curve, though single readings can be large; an effect the other way counts as inactive or inconclusive.

SMILES	AmpC no deterg	RE007 growth inh	AmpC inh detg	Sm TGR block	AMA1 RON2 block
O=C1NC(=O)/C(=C/c2ccco2)N1	–	·	–	–	·
Cc1ccc(C(=O)NC(=S)NCc2cccnc2)c(C)c1	–	–	–	45µM	–
COCCNC(=O)c1c(NC(=O)c2ccco2)n(Cc2ccccc2)c2nc3ccccc3nc12	–	–	–	25.1µM	–
CCCC(=O)NC(c1ccccc1)c1ccc2cccnc2c1O (stereo unspecified)	–	?	–	?	–
COC(=O)c1c(NC(=O)CCl)sc(C(=O)N2CCOCC2)c1C	–	–	–	31.6µM	–
Cc1ccc(C)c(NC(=O)C(Cc2ccccc2)n2cccc2)c1 (stereo unspecified)	·	·	–	–	·
CCCCC1=CC2=CC(=O)C(C)(OC(=O)c3cnc4ccccc4n3)C(=O)C2=CO1 (stereo unspecified)	–	·	–	35µM	·
CC(C)(C)[C@H](NC(=O)c1ccc(N)c(Cl)c1)C(=O)N1CCC[C@H]1C(=O)N[C@H](C#N)Cc1nn[nH]n1	–	·	?	?	·
O=[N+]([O-])c1ccc(N2CCOCC2)c2cccnc12	–	–	–	–	–
COc1ccc(Cl)cc1NC(=S)NCc1ccccn1	–	–	?	–	–
CC(=O)n1cc(N(C(=O)CCl)c2ccc(C)cc2)c2ccccc21	–	–	–	0.708µM	–
COCCC(=O)Nc1ccc2c(c1)CN(C(=O)c1ccc(CSC)o1)CC2	–	–	–	45µM	–
Cn1c(SC2=CS(=O)(=O)c3ccccc32)nc2ccccc21	–	–	–	40µM	–
COc1ccc2nc(/C(C#N)=C\c3ccc(Oc4ccc([N+](=O)[O-])cn4)cc3)[nH]c2c1	?	–	–	–	–
Cc1ccc(S(=O)(=O)N2CCC(C(=O)Nc3ccccc3N3CCCC3)CC2)cc1	–	–	–	–	–
CC(CCc1ccccc1)NC(=O)Cc1ccccc1 (stereo unspecified)	–	–	–	–	–
COc1ccccc1CNC(=O)c1ccc(N2CCCC2)c(NC(=O)NCCC(C)C)c1	·	·	–	?	·
CCCNC(=O)c1cc(C2CCCCN2C(=O)c2cc(OC)c(C)c(OC)c2)on1 (stereo unspecified)	·	–	·	·	–
Cc1ccc(C)c(CSc2nc3ccncc3n2CC(=O)Nc2ccc(N(C)C)cc2)c1	·	·	–	–	·
CCOc1ccccc1-n1c(N)c(C(=O)OC)c2nc3ccccc3nc21	·	·	–	–	·
COc1cc(NC(=O)CCS(=O)(=O)c2ccc3c(c2)CC(=O)N3C)cc(OC)c1OC	·	·	–	–	·
CCOC(=O)c1c(C)nc2sc3c(c2c1-c1ccc(OC)cc1)NC(c1ccccc1)NC3=O (stereo unspecified)	–	–	–	–	–
COc1ccc(C(=O)C(CCCCC(CN(C)C)C(=O)c2ccc(OC)cc2)CN(C)C)cc1 (stereo unspecified)	–	–	?	–	–
Cc1cccc(C(=O)NC(=S)NCc2cccnc2)c1	–	–	–	–	–
CCOC(=O)C1=C(C)N=c2s/c(=C3/C(=O)Nc4ccccc43)c(=O)n2C1c1ccc(C)cc1 (stereo unspecified)	–	–	–	20µM	–
SMILES	AmpC no deterg	RE007 growth inh	AmpC inh detg	Sm TGR block	AMA1 RON2 block
CCNc1nc(-c2cc(C)n(Cc3ccco3)c2C)cs1	–	–	–	–	–
Cc1cccc2c1N(C)C(=O)C2=O	–	–	–	–	–
O=S(=O)(Nc1nc(-c2ccco2)c(-c2ccco2)s1)c1ccc(F)cc1F	·	–	·	·	–
CCc1ccc(NC(=O)CCCc2nnc3n(CC(C)C)c(=O)c4sccc4n23)cc1	·	·	–	–	·
Clc1ccc(/C=C/c2nc3ccccc3[nH]2)c(Cl)c1	11µM	25µM	–	–	–
N=C1SCC(=O)N1c1ncc(Cc2cccc(Cl)c2)s1	–	18µM	–	–	–
Cc1[nH]c2ccccc2c1C1=CC(=O)C=CC1=O	·	25.1µM	·	·	–
S=C(Nc1ccccc1)Nc1ccc(Br)cc1	–	–	–	?	–
O=C(OCC#CCNc1nnc(-c2cccc3ccccc23)o1)c1cccs1	–	·	–	18µM	·
CCCCCOc1ccc(C(=O)CCN2CCOCC2)cc1	–	18µM	–	4µM	–
COc1cc(O)oc1C=Nc1ccc(Cl)cc1Cl	–	–	–	79µM	–
O=C(NC1CCCC1)C(c1ccccc1)N(Cc1ccc(F)cc1)C(=O)c1csnn1 (stereo unspecified)	–	–	–	–	–
CN1CCN(c2nc3c(c(=O)[nH]c(=O)n3C)n2CC(N)=O)CC1	–	–	?	–	–
Cc1ccc(C(=O)c2coc3cc([N+](=O)[O-])c(O)c([N+](=O)[O-])c23)cc1	–	–	–	50µM	?
O=C(CSc1nnc(Cc2ccccc2)n1Cc1ccco1)NC1CCCC1	–	–	–	?	–
CCOc1ccc(C(=O)C(CCC(CN(C)C)C(=O)c2ccc(OCC)cc2)CN(C)C)cc1 (stereo unspecified)	–	–	–	15.8µM	–
C=CCNc1nc(C2(C)CC3(CC(C)(C)OC3=O)C(=O)O2)cs1 (stereo unspecified)	–	–	?	50µM	–
CCCCC1=CC2=CC(=O)C(C)(OC(=O)CCc3ccccc3)C(=O)C2=CO1 (stereo unspecified)	?	–	–	45µM	–
O=C(Nc1cccc(C(F)(F)F)c1)c1ccc(F)c(S(=O)(=O)N2CCc3ccccc3C2)c1	·	·	–	–	·
COC(=O)c1ccc(CSc2nc3ccccc3c(=O)n2C)o1	–	–	–	45µM	–
CCCN(N=Nc1cccc([N+](=O)[O-])c1)c1cccc([N+](=O)[O-])c1	–	–	–	50.1µM	–
CC(C)OC(=O)CSc1nnc(Cc2ccccc2)n1Cc1ccco1	–	–	–	22µM	–
COCCNC(=O)c1c(N)n(Cc2ccco2)c2nc3ccccc3nc12	–	–	–	39.8µM	–
CCn1c(=NC(=O)c2ccc(S(=O)(=O)N3CCCCC3)cc2)sc2cccc(OC)c21	·	·	–	–	·
COc1cccc(N2CCN(c3c4c(nc5nncn35)CCC4)CC2)c1	·	·	–	?	·
O=C(Cn1c(=O)n(CC2CCCO2)c(=O)c2ccccc21)Nc1ccc(F)cc1F (stereo unspecified)	·	·	–	–	·
CCOc1ccc(S(=O)(=O)N(CC(=O)Nc2ccc(OC)c(Cl)c2)c2ccccc2)cc1	·	·	–	–	·
COc1cccc(C2/C(=C(/O)c3ccccc3)C(=O)C(=O)N2Cc2ccco2)c1 (stereo unspecified)	–	–	–	50µM	–
